# Sampled rows, rich in hits. Any-hit rate of the full collection: about 19%.
# DT40 TDP1 CPT – growth inhibition of DT40 Tdp1-/-;hTDP1 cells with camptothecin (screen for TDP1 inhibitors). Potency, µM (top dose mostly 46.2 µM), inactives show at the top dose activity change, negative = growth inhibition, most hits filed as inhibitors. 420,000 tested, 12% active. chicken DT40 Tdp1-/-;hTDP1 cells + 20 nM CPT, ATP luminescence, 48 h; also: potency is read from the fitted curve at half-maximal effect; % is scaled to controls: 0 for no effect and ±100 for the full control effect; nearly all actives have a fitted effect of over 55% in size
#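 Chicken DT40 Tdp1-/- cells stably complemented with human TDP1 were seeded at 400 cells/well in medium containing 20 nM camptothecin, exposed to pin-transferred compounds, and grown at 37 °C for at least 48 hr. Viability was read as ATP luminescence.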
# IL1B secr inh – inhibitors of inflammasome signaling (IL-1 beta secretion) | AID 743279 | THP-1 LPS/ATP IL-1B secretion, AlphaLISA, 16 h; hits give low values | activity change, % at 57.5 µM | 360,000 tested, 4.7% active; in the data active = activity change below about -50%; inconclusive = mostly about -30% to -49%; also: % is scaled to controls: 0 for no effect and ±100 for the full control effect
#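 THP-1 cells pretreated 1 hr with compounds (up to 57.5 uM final), then stimulated with LPS (250 ng/mL final) plus ATP (1.25 mM final); secreted IL-1B measured by AlphaLISA after 16 hr, decreased signal indicating inhibition.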
# TGFb inhibitor – blocks TGF-b signaling; HepG2 CAGA-GFP TGF-b/SMAD3 reporter, GFP fluorescence, 18 h; TGF-beta stimulated, 500 pg/mL final; Potency, µM (series often up to 46.1 µM), for the others: at the top dose activity, negative = inhibition, most hits filed as inhibitors; 410,000 tested, 1.2% active; AID 588855; also: potency is read from the fitted curve at half-maximal effect; % is scaled to controls: 0 for no effect and ±100 for the full control effect; nearly all actives have a fitted effect of over 65% in size
#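 TGF-beta reporter screen: HEPG2 CAGA-GFP, 1% FBS, 500 pg/mL TGF-beta final, 18 h; per-cell GFP summed per well; curves fitted and categorized by class.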
# S-ASM inh – human S-ASM enzyme inhibition; placental ASM, HMU-PC fluorogenic substrate, 60 min; Potency, µM (doses to about 57.5 µM), for inactives: at the top dose activity change, negative = inhibition, usual class: inhibitors; 340,000 tested, 0.006% active; AID 504937; also: potency is read from the fitted curve at half-maximal effect
# Target sequence (P17405 47-631 limits assumed): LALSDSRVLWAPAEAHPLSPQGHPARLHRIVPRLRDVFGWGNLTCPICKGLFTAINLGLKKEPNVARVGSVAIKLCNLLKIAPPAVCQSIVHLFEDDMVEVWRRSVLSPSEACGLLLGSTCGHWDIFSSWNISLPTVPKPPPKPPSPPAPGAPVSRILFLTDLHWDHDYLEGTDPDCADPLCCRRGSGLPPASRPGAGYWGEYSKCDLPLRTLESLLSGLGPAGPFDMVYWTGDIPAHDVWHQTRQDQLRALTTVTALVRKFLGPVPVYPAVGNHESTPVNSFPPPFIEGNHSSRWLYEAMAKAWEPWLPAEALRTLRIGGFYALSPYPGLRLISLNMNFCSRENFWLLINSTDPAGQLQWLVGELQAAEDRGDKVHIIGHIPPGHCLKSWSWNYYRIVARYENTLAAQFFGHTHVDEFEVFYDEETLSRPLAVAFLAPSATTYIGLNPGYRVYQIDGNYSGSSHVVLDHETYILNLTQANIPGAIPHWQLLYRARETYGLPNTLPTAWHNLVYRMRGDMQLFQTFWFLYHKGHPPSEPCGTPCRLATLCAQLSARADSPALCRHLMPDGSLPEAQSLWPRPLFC
#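 HMU-PC0 cleavage (9 uM final) by human placental ASM, 60 min at 37 °C following 10 min compound exposure at RT; stopped at pH 10, fluorescence Ex 386/Em 447 nm.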
# HepG2 viability – counter-screen for TGF-b inhibitors: cytotoxicity in HepG2 cells. HepG2 CAGA-GFP viability, ATP luminescence, 18 h. Potency, µM (doses to about 46.1 µM), inactives show at the top dose activity change, negative = cytotoxicity, most hits filed as cytotoxic. 410,000 tested, 0.76% active; also: potency is read from the fitted curve at half-maximal effect
#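 CellTiter-Glo luminescence gave cytotoxicity after 18 hours at 37 degrees C. The cells were HepG2 CAGA-GFP in 1% FBS DMEM, stimulated with 500 pg/mL TGF-beta after compound addition. %Activity was normalised to no-cell wells (complete cell-killing) and DMSO (no toxicity), and curves were fitted and classified.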
# TDP1 cell noCPT – qHTS for Inhibitors of human tyrosyl-DNA phosphodiesterase 1 (TDP1): qHTS in cells in absence of CPT; DT40 Tdp1-/- hTDP1 cells, no CPT, ATP luminescence, 48 h; Potency, µM (series often up to 46.2 µM), without a hit: top-dose activity change, negative = growth inhibition, usual class: inhibitors; 420,000 tested, 15% active; also: potency is read from the fitted curve at half-maximal effect; % is scaled to controls: 0 for no effect and ±100 for the full control effect; nearly all actives have a fitted effect of over 55% in size
#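 DT40 Tdp1-/-;hTDP1 cells, no CPT (DMSO vehicle only), 400 cells/well; compounds pin-transferred; ≥48 hr, 37 °C; CellTiter-Glo 30 min RT dark, luminescence read.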
# * hit, by the source's call; i = inactive; ? = inconclusive; nt = no result shown. Unless noted, calls follow the shape of the dose curve; as a rule, active = well fitted curve in the direction sought with a large enough effect; inconclusive = small, poorly fitted or top-dose-only effect, or another doubt; inactive = no such curve, though single readings can be large; an effect the other way counts as inactive or inconclusive.
SMILES,DT40 TDP1 CPT,IL1B secr inh,TGFb inhibitor,S-ASM inh,HepG2 viability,TDP1 cell noCPT
CCc1cc2c(=O)c(-c3nc4ccccc4n3C)coc2c(CN2CCC(C)CC2)c1O,?,55,0%,36%,-4%,6.5µM*
N#CCSc1nnc(COc2cccc3ccccc23)n1-c1cccc(Cl)c1,?,?,?,-22%,-31%,21µM*
COc1ccccc1NC(=O)c1ccc(NC(=O)C2COc3ccccc3O2)cc1 (stereo unspecified),?,-55*,3%,-7%,-5%,?
O=C(c1ccco1)N1CCN(C(=S)Nc2ccccc2C(F)(F)F)CC1,-16%,-6,17%,6%,0%,-4%
O=C(Nc1ccc(Br)cc1F)c1cc(S(=O)(=O)NC2CCCC2)ccc1F,21µM*,nt,?,nt,-65%,16µM*
CCC(C)(C)C1CCc2[nH]nc(C(=O)NC3CCCC3)c2C1 (stereo unspecified),16µM*,?,0%,1%,-46%,?
O=C1[C@H](Cc2ccccc2)NCC=CC[C@H](c2ccc(Cl)cc2)N1Cc1ccccc1,?,-52*,18µM*,-9%,-39%,?
COCC(=O)Nc1cc(C)cn(Cc2ccc(F)cc2)c1=O,-10%,15,5%,-1%,-19%,4%
COc1ccc(C(=O)C[C@@H]2OC3CCCCC3N2S(=O)(=O)c2ccc(C)cc2)cc1OC (stereo partly specified),16µM*,-11,nt,nt,nt,16µM*
CCCC(c1nnnn1CS(=O)(=O)c1ccc(C)cc1)N1CCC(C(N)=O)CC1 (stereo unspecified),-1%,-24,16%,3%,-24%,-1%
CC(C)[C@H](NC(=O)OCc1ccccc1)C(=O)OCC(=O)N1CCCCC1,4%,12,-6%,-4%,-13%,?
CN1CC[C@H](c2c(O)cc(O)c3c(=O)cc(-c4ccccc4Cl)oc23)[C@@H](O)C1,nt,nt,0.22µM*,nt,-3%,nt
CC(C)c1cc(C(=O)NCc2ccc(F)cc2)no1,1%,nt,nt,nt,-3%,-11%
COc1cccc(NC(=O)c2sc3nc(N4CCOCC4)c4c(c3c2N)CCCC4)c1,26µM*,-6,-5%,-5%,-2%,23µM*
CC1=CC(=O)C(C(C)C)=C/C1=N\OC(=O)c1cccc2nc(C)oc12,?,1,?,-2%,6%,21µM*
COCCN(C(=O)c1c(C)noc1C)c1c(N)n(CC(C)C)c(=O)[nH]c1=O,-2%,17,-2%,7%,3%,4%
CCOC(=O)C1=CCC(c2ccccc2)N(S(=O)(=O)c2ccc(C)cc2)[C@H]1CC (stereo partly specified),21µM*,10,nt,nt,nt,16µM*
CN1CCN(c2ccc(C(=O)c3cn(-c4ccc(F)c(Cl)c4)nn3)cc2)CC1,?,10,-4%,46%,6%,16µM*
O=C(Cn1c(=O)n(Cc2ccco2)c(=O)c2cccnc21)Nc1ccccc1F,-28%,nt,-42%,nt,-4%,?
O=C1NC[C@H](c2ccccc2)OC(=O)[C@H](Cc2ccc(F)cc2)CC/C=C/C[C@@H]1CC(=O)N(CCO)Cc1ccccc1,9.2µM*,0,?,-9%,nt,10µM*
CC(=O)c1sc2c(c1OC(=O)c1ccc(Cl)cc1Cl)c(=O)n(-c1ccccc1)c(=S)n2-c1ccccc1,?,-60*,?,-2%,-35%,21µM*
O=C(CCCn1c(=O)c2cccn2c2cccnc21)Nc1ccccc1Br,-14%,nt,0%,nt,-13%,?
COc1cc(OC)c2c(c1C(CCN1CCN(c3ccccc3)CC1)c1ccc(N(C)C)cc1)OC(=O)CC2c1ccc(N(C)C)cc1 (stereo unspecified),nt,nt,-25%,nt,6%,nt

# Source: PubChem BioAssay (National Center for Advancing Translational Sciences (NCATS))
